In PubChem BioAssay AID2620 (National Center for Advancing Translational Sciences (NCATS), 2010):
Results filed as inconclusive are left out. The source made the active and inactive calls. Calls come from the whole dose curve; as a rule, active = well fitted curve in the direction sought with a large enough effect; inconclusive = small, poorly fitted or top-dose-only effect, or another doubt; inactive = no such curve, though single readings can be large or run the other way.

target: Pyruvate kinase PKM (Homo sapiens) (UniProt P14618); assay: Secondary LDH Assay for Activators of Human Pyruvate Kinase M1 Isoform: for Probe SAR; conditions: purified hPK-M1, LDH-coupled NADH fluorescence kinetic; series mostly up to 58.2 µM
Sequence (P14618 whole entry, looked up, canonical isoform): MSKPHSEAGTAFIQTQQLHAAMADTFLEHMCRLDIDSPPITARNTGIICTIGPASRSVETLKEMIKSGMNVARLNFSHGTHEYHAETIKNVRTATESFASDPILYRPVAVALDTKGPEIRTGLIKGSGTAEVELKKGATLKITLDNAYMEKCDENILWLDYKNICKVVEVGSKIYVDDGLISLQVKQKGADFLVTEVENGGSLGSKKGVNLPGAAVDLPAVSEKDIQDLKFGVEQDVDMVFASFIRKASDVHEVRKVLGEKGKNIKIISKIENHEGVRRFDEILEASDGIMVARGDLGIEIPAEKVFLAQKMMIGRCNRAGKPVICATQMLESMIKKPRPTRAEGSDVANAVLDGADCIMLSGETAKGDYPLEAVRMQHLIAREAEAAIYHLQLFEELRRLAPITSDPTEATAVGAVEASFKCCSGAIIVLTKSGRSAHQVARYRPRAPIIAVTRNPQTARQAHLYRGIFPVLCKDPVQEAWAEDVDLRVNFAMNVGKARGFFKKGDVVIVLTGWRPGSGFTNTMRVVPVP
Method in brief: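 Kinetic LDH-coupled read: initial rates from NADH fluorescence loss over 3-6 min, normalized to uninhibited controls. Final conditions 10 nM hPK-M1, 1 uM LDH, PEP 0.1 mM, ADP 4.0 mM, NADH 0.2 mM in Tris-Cl pH 8.0 with KCl and MgCl2.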

outcome, inactive:
Cc1ccc(NS(=O)(=O)c2ccc3c(c2)N(C)C(=O)CO3)cc1C
O=C1CCc2cc(S(=O)(=O)Nc3ccc(F)c(Cl)c3)ccc2N1
O=C1c2ccccc2C(=O)N1c1ccc2ccccc2n1
O=S1(=O)N=C(Oc2ccc(Cl)cc2)c2ccccc21
Cn1c2cc(S(C)=O)sc2c2cnn(Cc3cccc(N)c3)c(=O)c21 (stereo not given)
CCNc1cccc(S(=O)(=O)N2CCCN(S(=O)(=O)c3ccc4c(c3)OCCO4)CC2)c1
CC(C)Nc1cccc(S(=O)(=O)N2CCCN(S(=O)(=O)c3ccc4c(c3)OCCO4)CC2)c1
Cc1ccc(NS(=O)(=O)c2cccc(F)c2)cc1C
COc1ccccc1OC1=NS(=O)(=O)c2ccccc21
O=C1c2ccccc2C(=O)N1c1ccccn1
Cc1ccc(N(C)S(=O)(=O)c2ccc3c(c2)CCC(=O)N3)cc1C
Cc1ccc(NS(=O)(=O)c2cc3c(cc2Cl)NC(=O)CO3)cc1C
Cc1ccc(NS(=O)(=O)c2ccc3c(c2)oc(=O)n3C)cc1C
O=C1CCc2cc(S(=O)(=O)Nc3ccc4c(c3)CCC4)ccc2N1
O=C1c2ccccc2C(=O)N1c1cccc2cccnc12
Cc1ccc(NS(=O)(=O)c2ccc(-c3ccccc3)cc2)cc1C
Cc1ccc(NS(=O)(=O)c2ccc3c(c2)CCO3)cc1C
Cc1cc(NS(=O)(=O)c2ccc3c(c2)CCC(=O)N3)ccc1Cl
COc1ccc(OC2=NS(=O)(=O)c3ccccc32)cc1
COc1ccc(N2C(=O)c3ccccc3C2=O)cc1
Cc1ccc(NS(=O)(=O)c2cc3c(cc2Cl)NC(=O)C3)cc1C
O=C1CCc2cc(S(=O)(=O)Nc3cccc(Br)c3)ccc2N1
Cc1ccc(NS(=O)(=O)c2cc3c(cc2C)NC(=O)CO3)cc1C
O=C1c2ccccc2C(=O)N1c1noc2ccccc12
CCCCN1C(=O)c2ccccc2C1=O
COc1cccc(Cn2ncc3c4sc(SC)cc4n(C)c3c2=O)c1
Cc1ccc(N[S+](=O)([O-])c2cc3c(cc2CCc2ccccc2)NC(=O)CO3)cc1C
CCNc1cccc(S(=O)(=O)N2CCN(S(=O)(=O)c3ccc4c(c3)OCCO4)CC2)c1
Cn1c2cc(S(C)=O)sc2c2cnn(Cc3cccc(O)c3)c(=O)c21 (stereo not given)
Cc1ccc(NS(=O)(=O)c2cccc(Cl)c2)cc1C
